L3MBTL1 block: inhibitors of human L3MBTL1. Potency, µM (titrated, usually from 57.1 µM), inactives show top-dose activity, negative = inhibition, most hits filed as inhibitors. AlphaScreen L3MBTL1–H3K9me1 peptide binding. AID 485360. Q9Y468. hit rate 0.66% among 230,000; note: % is set by controls: 0 for no effect and ±100 for the full control effect; nearly all actives have a fitted effect of over 60% in size
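L3MBTL1 50 nM + b-AHA-H3(1-15)K9me1 75 nM, 30 min RT; compound added, 30 min RT; streptavidin donor/Ni-chelate acceptor beads 10 ug/mL each final, 30 min RT dark; AlphaScreen read.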
Sfp inh: blocks B. subtilis Sfp PPTase activity; Biochemical Sfp PPTase activity, qHTS; Potency, µM, for inactives: largest response in the series, negative = inhibition, hits mostly inhibitors; hit rate 3.5% among 310,000;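 note: the enzyme is Sfp with the accession as filed and its product quenches rhodamine fluorescence; 0% = enzyme reaction without inhibitor and -100% = no enzyme wells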
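Fluorescence-quenching assay: 15 nM Sfp-PPTase preincubated 15 min at room temperature with compound, then 5 uM rhodamine-CoA and 12.5 uM BHQ-2-labelled YbbR peptide added. Fluorescence (ex 525/em 598 nm) read at start and after 30 min; difference gives rate.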
BAZ2B block: blocks human BAZ2B | Q9UIF8 | AlphaScreen BAZ2B-H3K14Ac peptide displacement | Potency, µM (top dose mostly 114 µM), for inactives: at the top dose activity change, negative = inhibition, hits mostly inhibitors | AID 504333 | hit rate 4.4% among 360,000; note: % is set by controls: 0 for no effect and ±100 for the full control effect; nearly all actives have a fitted effect of over 60% in size
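Protein-peptide AlphaScreen: BAZ2B 50 nM, b-H3K14Ac 50 nM, 1x PBS pH 7.4 + 0.01% Tween-20. Preincubation 30 min RT; cpd 30 min RT (top 110 uM); beads 20 min RT, light-protected.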
HP1b chromo inh: blocks HP1-beta chromodomain binding to methylated histone tails. P83916. hit rate 0.56% among 390,000. AlphaScreen HP1-beta / biotin-H3K9me3 peptide binding. Potency, µM (highest dose often 114 µM), inactives show at the highest dose activity change, negative = inhibition, hits mostly inhibitors; note: nearly all actives have a fitted effect of over 70% in size
Target sequence (P83916 whole entry, looked up): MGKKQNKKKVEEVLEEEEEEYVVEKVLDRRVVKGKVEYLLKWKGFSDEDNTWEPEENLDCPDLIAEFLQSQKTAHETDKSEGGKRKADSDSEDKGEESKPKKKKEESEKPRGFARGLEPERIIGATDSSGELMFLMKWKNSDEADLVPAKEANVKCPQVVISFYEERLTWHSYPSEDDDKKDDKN
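AlphaScreen: HP1-beta (50 nM) preformed 30 min with biotin-H3(1-18)K9me3 peptide (50 nM) in PBS pH 7.4, 0.01% Tween-20. Compound added for 30 min at RT, then streptavidin donor/nickel chelate acceptor beads (10 ug/mL) for 30 min.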
G9a inh: inhibitors of human histone lysine methyltransferase G9a; G9a H3K9 monomethylation, AlphaScreen, 2 h; AID 504332; Potency, µM (titrated, usually from 102 µM), for inactives: top-dose activity, negative = inhibition, hits mostly inhibitors; hit rate 8.8% among 350,000; note: % is set by controls: 0 for no effect and ±100 for the full control effect; nearly all actives have a fitted effect of over 75% in size
Target sequence (Q96KQ7 913-1193 limits assumed): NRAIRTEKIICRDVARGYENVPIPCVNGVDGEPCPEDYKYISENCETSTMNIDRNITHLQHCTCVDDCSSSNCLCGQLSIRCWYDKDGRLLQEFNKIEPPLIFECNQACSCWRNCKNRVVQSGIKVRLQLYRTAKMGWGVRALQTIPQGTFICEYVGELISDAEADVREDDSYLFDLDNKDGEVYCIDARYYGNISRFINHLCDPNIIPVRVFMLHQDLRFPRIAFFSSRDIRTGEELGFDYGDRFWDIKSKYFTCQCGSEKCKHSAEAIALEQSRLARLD
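Methyltransferase reactions run at room temperature for 2 h (20 nM enzyme, 500 nM biotin-H3K9 peptide, 20 uM SAM) after a 15 min compound preincubation; product detected by AlphaScreen beads and anti-H3K9me1 antibody.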
JMJD2A Tudor inh: inhibitors of human JMJD2A Tudor domain; AlphaScreen JMJD2A-Tudor / H3K4me3 peptide binding; Potency, µM (doses to about 114 µM), for the others: at the highest dose activity change, negative = inhibition, usual class: inhibitors; hit rate 4.4% among 390,000; note: % is set by controls: 0 for no effect and ±100 for the full control effect; nearly all actives have a fitted effect of over 50% in size
Active calls of the source: *; ? = inconclusive; nt = no result given; [ ] = dose if it differs, or a comment. In the library only some 12% were active in any assay of this set; here they are far more common. Calls come from the whole dose curve; as a rule, active = well fitted curve in the direction sought with a large enough effect; inconclusive = small, poorly fitted or top-dose-only effect, or another doubt; inactive = no such curve, though single readings can be large; an effect the other way counts as inactive or inconclusive. Potency is the fitted concentration of half-maximal effect.

SMILES	L3MBTL1 block	Sfp inh	BAZ2B block	HP1b chromo inh	G9a inh	JMJD2A Tudor inh
CCN(CC)CCN(Cc1cc2cc3c(cc2[nH]c1=O)OCCO3)C(=S)NCC1CCCO1 (stereo not drawn)	4%	5µM*	-11%	46%	nt	-7%
CCCCCCCCN[C@@H](C)[C@H](O)c1ccc(SC(C)C)cc1	nt	?	nt	nt	9%[21.5 µM]	nt
C=CCSC1=N/C(=C\c2ccc(C(=O)O)cc2)C(=O)S1	-23%	40µM*	-29%	-5%	45µM*	6%
Fc1ccccc1NC(=S)Nc1cccc2cnccc12	-2%	22µM*	-36%	-30%	18µM*	-36%
Cc1ccn2c(c1)nc(=O)c1cc(S(=O)(=O)N3CCCCC3)ccc12	nt	13%	-9%	15%[57 µM]	11%	-2%
CSc1nn(Cc2ccc(F)cc2)c(N)c1S(=O)(=O)c1ccc(Cl)cc1	nt	nt	-5%	20%	-15%[59 µM]	-12%
Cc1nc(CCNC(=O)CC2C(=O)NCCN2CC(C)C)nc2c1CCC2 (stereo not drawn)	nt	13%	-4%	24%	nt	-7%
COC(=O)c1ccc(Oc2coc3cc(OCc4ccc([N+](=O)[O-])cc4)ccc3c2=O)cc1	-8%	-6%	-23%	9%	56µM*	-26%
Cc1cc(C)cc(NC(=O)C2CCN(c3nccs3)CC2)c1	-2%	89µM*	12%	?	9%	-18%
O=c1[nH]c2ccccc2n1CCCOc1ccccc1	9%	4%	1%	57%	-10%[59 µM]	-15%
Cc1ccc(Nc2nc(N)nc(CN3CCc4ccccc4C3)n2)cc1	-19%	12%	?	2%	-31%	?
CC(C)Oc1ccc(CNC(=O)c2ccc3c(c2)N(Cc2ccc(F)cc2)CCS3)cc1	nt	nt	0%	31%	1%[59 µM]	-17%
COc1ccc(NC(=O)CSc2nc(-c3ccco3)nc3cc(=O)[nH]n23)cc1Cl	nt	-11%	79µM*	-3%	8%	45µM*
NC(=O)c1ccc[n+](CC(=O)Nc2ccccc2C(=O)O)c1	nt	-1%	-1%	87%	?	-18%
Cc1oc(-c2cccc(Cl)c2)nc1CN1CCC(C(=O)NCCCN2CC(C)CC(C)C2)CC1 (stereo not drawn)	nt	7%	-12%	-6%[57 µM]	-11%	-27%
O=C(CNCCc1ccc(F)cc1)Nc1cc(F)ccc1F	nt	63µM*	20µM*	-6%	?	28µM*
COc1ccc(C(=O)Nc2ccc(Nc3ccccc3)cc2)cc1[N+](=O)[O-]	-29%	12%	?	?	?	35µM*
O=C(Nc1ncn[nH]1)c1ccccc1O	1%	13%	79µM*	42%	0%[59 µM]	-27%
O=C(N/N=C/c1ccc(F)cc1)c1cc(-c2ccco2)nc2ccccc12	3.5µM*	?	2.8µM*	22µM*	?	?
CS/C(N)=N/N=C/c1cc(Br)cc(Br)c1O	-17%	13%	13µM*	35%	70%[59 µM]	-29%
O=C(COc1ccc(Cl)cc1)NCCc1csc(-c2ccc(C(F)(F)F)cc2)n1	nt	nt	0%	29%[57 µM]	6%[59 µM]	-3%
COCCN(C(=O)COC(=O)c1ccccc1NCc1ccco1)c1c(N)n(Cc2ccccc2)c(=O)[nH]c1=O	-7%	nt	-30%	22%	79µM*	-16%
CCOC(=O)c1cnc2nc(N3CCOCC3)nn2c1N	-15%	8%	-2%	20%	1%	-13%
CCCNC(=O)OC[C@H]1O[C@H](CCO/N=C/c2ccc(C(=O)N3[C@H](c4ccc(C)cc4)[C@@H](C)CC[C@H]3C(=O)OC)cc2)C=C[C@@H]1Oc1ccc(OC)cc1	-7%	22%	-36%	nt	71µM*	nt
COc1ccc(CNCC(O)COc2ccc(C(C)(C)c3ccccc3)cc2)cc1 (stereo not drawn)	nt	56µM*	40µM*	?	0%[2.33 µM]	10µM*
SMILES	L3MBTL1 block	Sfp inh	BAZ2B block	HP1b chromo inh	G9a inh	JMJD2A Tudor inh
O=C(O)c1cccc(/C=C2/C[C@@H]3[C@@H](/C=C/[C@@H](O)C4CCCCC4)[C@H](O)C[C@@H]3O2)c1	nt	-4%	nt	nt	nt	nt
COc1cc(C=Nc2cccc(C)c2)c(O)c([N+](=O)[O-])c1	-15%	12%	50µM*	-32%	-21%[59 µM]	?
CCNc1ncc2nc(-c3ccc(Cl)cc3)c(=O)n(Cc3cccs3)c2n1	nt	7%	nt	nt	3%[0.501 µM]	nt
Cc1ccc(NC(=O)C2CC(O)CN2C(=O)OCc2ccccc2)cc1C (stereo not drawn)	nt	6%	-12%	20%	6%	-16%
COc1cc(C(=O)NC(=S)Nc2ccc3c(c2)OCO3)cc(OC)c1OC	-4%	-18%	-9%	-2%	nt	-30%
O=C(CSc1ncn[nH]1)Nc1ccc(Cl)c(Cl)c1	-3%	18%	-2%	59%	45µM*	-5%[11.4 µM]
Cc1ccccc1OCCNC(=S)Nc1ccccc1	-4%	9%	-4%	43%	61%	1%
Cc1c(O)c(=O)ccn1Cc1ccccc1	1%	-2%	?	52%	32µM*	-8%
Cc1cc(OCCn2cnc3ccccc3c2=O)cc(C(C)C)c1	11%	6%	-6%	14%	-2%[59 µM]	79µM*
Cc1nc2cc(-c3ccc(Cl)cc3)nn2c(NCCN(C)C)c1C	-16%	14%	-35%	12%	71µM*	-34%
COc1ccc(N2CCN(c3nc4ccccc4n3CC(=O)c3ccccc3)CC2)cc1	-11%	?	?	?	14µM*	?
COc1ccc(C2c3c(oc4ccc(F)cc4c3=O)C(=O)N2Cc2ccc3c(c2)OCO3)cc1 (stereo not drawn)	nt	nt	?	53%	4%[59 µM]	-17%
Cc1ccc2nc(N(CCCN(C)C)C(=O)c3ccc(S(=O)(=O)N(C)C)cc3)sc2c1	-9%	7%	-11%	18%	?	-4%
CCN(CC)c1cc(Cl)c2nonc2c1N	?	-4%	?	?	32µM*	?
C#CCOCCOCCOCCNc1nc(N2CCOCC2)nc(N2CCN(C(=O)[C@H](CCCCN)n3cc(CN)nn3)CC2)n1	11%	nt	nt	7%	nt	-28%
Cc1ccccc1/C=N/NC(=O)Cn1cnc([N+](=O)[O-])n1	nt	2%	?	24%	-2%	-2%
CC(C)(C)NC(=O)NC(=O)Cn1ccsc1=N	10%	6%	-1%	41%	-5%[59 µM]	-6%
Cc1ccc(SCc2cn3c(C)csc3n2)cc1	nt	-5%	56µM*	16%	?	-25%
O=C(COc1ccc(Cl)cc1)Nc1ccc(C(=O)O)cc1NC(=O)COc1ccc(Cl)cc1	nt	17%	50µM*	21%	1%	-21%

Compound activity from PubChem.
